Source: PubChem BioAssay (NCI)
Compounds without any hit were thinned out: in the full panel of roughly 83,000, 20% have a hit.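 Values shown are percent growth following 48 h exposure of cells in 96-well plates to a single concentration of compound; below 10 was considered active.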 Unmarked numbers belong to inactive results. Active and inactive are the calls of the source.

What follows are compounds tested on HOP-62 NSCLC (assay: NCI-60 one-dose screen, 48 h (100 = growth as untreated, 0 = no growth, -100 = all killed)). Details: 10 µM unless noted.
Experimental: Growth inhibition of the HOP-62 human Non-Small Cell Lung tumor cell line is measured as a screen for anti-cancer activity. Cells are grown in 96 well plates and exposed to the test compound for 48 hours. Compounds are tested at a single concentration, which is 10^-5 M for most compounds. The reported endpoint is percent growth (GI% or GIPRCNT), where numbers from 0 - 100% represent growth inhibition, and numbers from -100% - 0 represent cell death. For example, a value of 40 represents 60% growth inhibition. A value of 0 means no net growth occurred over the course of the experiment. A value of -40 indicates 40% of cells at the beginning of the experiment died by the end of the experiment. A value of -100 means all cells are dead at the end of the experiment.
NCI-60 Human Tumor Cell Lines Screen was performed using the standard one-dose NCI protocol, which is described in more detail at https://dtp.cancer.gov/discovery_development/nci-60/default.htm.
Compounds with GIPRCNT values below 10 were considered active. Activity score was based on GIPRCNT using the following formula: […]
Score is 0 for GIPRCNT values of 100 or above, 50 for GIPRCNT values of 0, and 100 for GIPRCNT values of -100.

| SMILES | growth |
| --- | --- |
| CCOC(=O)c1c(NCC(=O)Nc2cccc([N+](=O)[O-])c2)sc2c1CCCC2 | -48.4% (active) |
| C#CCOc1ccc(C(Nc2ccc(Cl)cc2)c2nnnn2C2CCCCC2)cc1 (stereo not given) | 83.4% |
| Fc1ccc(-c2cc3nc(C(Cl)Cl)nc(-c4cccs4)n3n2)cc1 | 5.82% (active) |
| CCOC(=O)C1=C(C)Nc2nc3ccccc3n2C1c1ccccc1 (stereo not given) | 100% |
| COc1ccc(-c2ccc3c4c(cccc24)C(=O)N(N2C(=O)c4cccc5cccc(c45)C2=O)C3=O)cc1 | 92.7% |
| C#C[C@]1(O)CC[C@H]2[C@@H]3CC=C4c5sc(C6CCOCC6)nc5CC[C@]4(C)[C@H]3CC[C@@]21C | 90.5% |
| CCNCc1c(-c2cccc(OC(F)(F)F)c2)[nH]c2ccc(N3CCCC3)cc2c1=O | 29.2% |
| O=C(CCCCCCN1CC(=O)N2[C@@H](c3cccc(Br)c3)c3[nH]c4ccccc4c3C[C@H]2C1=O)NO | 30.2% |
| CC(=O)C1=NN(c2ccc(Cl)cc2)C(=O)CN1C | 103% |
| COc1ccc(-c2ccnc3c(C#N)c(Nc4ccccc4)nn23)cc1OC | 86.5% |
| O=C(Nc1cccc(-c2nc(-c3ccc(NC(=O)c4cccnc4)cc3Cl)no2)c1)Nc1ccc(NC(=O)C2CC2)c(C(F)(F)F)c1 | -47.8% (active) |
| Cc1cn(-c2cc(NC(=O)c3cncc(C#Cc4cnc5ccc(O[C@@H]6CCOC6)nn45)c3)cc(C(F)(F)F)c2)cn1 | -12% (active) |
| Cc1cc(O)c2c(c1)C(=O)C(c1c(C)cc3c(c1O)C(=O)C=CC3=O)=CC2=O | 98.6% |
| NCCN1CCN(c2nc(-c3ccccc3)nc3nc(-c4ccccc4)oc23)CC1 | 0.341% (active) |
| Cc1ccc(/C=C/CC(=O)Nc2ccc(C(=O)Nc3ccc(F)cc3N)nc2)cn1 | 51.1% |
| Nc1nc(N)c2c(n1)NC(c1ccc(Cl)cc1)CC(c1ccc(Nc3nc(NCCO)nc(Nc4ccc(Cl)cc4)n3)cc1)=N2 (stereo not given) | -63.7% (active) |
| O=c1c2ccccc2nc(COc2ccccc2)n1/N=C/C=C/c1ccccc1 | 98.6% |
| CS(=O)c1nccc(-c2c(-c3ccc(F)c(OCCc4ccccc4)c3)nc3sccn23)n1 (stereo not given) | 98.2% |
| CCN1C(=O)N(CC)C2C1NN=C1SC(c3ccccc3)=CC(=O)N12 (stereo not given) | 30.7% |
| C[C@H]1[C@H](C)CC[C@]2(COC(=O)c3cccnc3)CC[C@]3(C)C(=CC[C@@H]4[C@@]5(C)CCCNC(C)(C)[C@@H]5CC[C@]43C)[C@H]12 | 99.8% |

| SMILES | growth |
| --- | --- |
| CN(c1ccc(F)cc1)S(=O)(=O)c1ccc(-c2cnc(C3CC3)o2)cc1 | 44.1% |
| COc1cc2oc(-c3cccc(NC(=O)c4cc(NC(=O)[C@H](C)N)ccc4Cl)c3)cc(=O)c2c(OC)c1OC | 105% |
| C=CCn1c(SCC(=O)Nc2cccc(C(=O)/C=C/c3cc(OC)c(OC)c(OC)c3)c2)nc2ccccc2c1=O | 45.8% |
| IP(CCCCCCCCCCSc1n(Cc2ccc3ccccc3c2)c(-c2ccccc2)c(-c2ccccc2)[n+]1Cc1ccc2ccccc2c1)(c1ccccc1)(c1ccccc1)c1ccccc1 | -59.1% (active) |
| N#C/C(=C\c1ccc(-c2ccc(F)cc2)o1)C(=O)Nc1ncc(Cc2ccc(Cl)cc2Cl)s1 | -34.7% (active) |
| COc1cc(/C=N/n2cnc3oc(-c4ccccc4)cc3c2=N)cc(CN2CCOCC2)c1O | 74.2% |
| COc1ccc2c(C3=C(c4cn(C)c5ccccc45)C(=O)NC3=O)coc2c1 | 45.3% |
| C=C1C(=O)O[C@@H]2C[C@@H](C)[C@H](OC)CC(=O)[C@](C)(OC(C)=O)C[C@H](OC(=O)/C(C)=C\C)[C@@H]12 | 89.5% |
| CC1=C2C(=C[C@@](C)(COS(N)(=O)=O)[C@@H]2O)C(=O)[C@](C)(O)C12CC2 | 45.7% |
| O=C(NCCNc1cc(-c2cn(-c3ccccc3)nc2-c2cccc(O)c2)ccn1)Nc1ccc(Cl)c(C(F)(F)F)c1 | 85.3% |
| O=c1cc(-c2ccccc2)nc2sc(-c3c[nH]c4ccc(F)cc34)nn12 | 19.1% |
| CCNC(=O)Oc1ccc(/C(=C(/C)c2ccccc2)c2ccc(OCCN3CCCC3)cc2)cc1 | 89.9% |
| CC1CCN(S(=O)(=O)c2ncsc2-c2ccccc2)CC1 | 85.3% |
| COc1ccc(-c2nc3cc(Cl)c(Cl)cc3n2CC(=O)N=Nc2c(O)[nH]c3ccccc23)cc1 | 45.3% |
| CCOC(=O)C1=C(C)Nc2nnc(Nc3ccccc3)n2C1c1ccccc1 (stereo not given) | 81.8% |
| CN1CCN(c2ccc3c(C(N)=O)c(NC(=O)c4ccc(C(C)(C)C)cc4)sc3c2)CC1 | 86.6% |
| CCCCOc1ccc(S(=O)(=O)N2CCN(c3nccc(N4CCOCC4)n3)CC2)cc1 | 88.9% |
| COc1cc(/C=C2\SC(=O)NC2=O)ccc1OCC(=O)Nc1ccc(C(=O)/C=C/c2cc3ccccc3nc2Cl)cc1 | 107% |
| NC(=S)N/N=C(/C=C/c1cn(-c2ccccc2)nc1-c1ccc(Cl)cc1)c1cc2ccccc2oc1=O | 43% |
| CN1CCN(c2ccc(C(=O)/C=C/c3ccc(Cl)c(C(F)(F)F)c3)cc2)CC1 | 88.9% |
